{"source": "paper PMC11006913", "test_in_all_cases": "PBM; 200 nM protein, PBS", "details_in_all_cases": "dsDNA, one strand shown", "key": {"HOXB9 [1]": {"biological_target": "HOXB9 (Homo sapiens, UniProt P17482 171-250, T197M)", "sequence (P17482 171-250 T197M)": "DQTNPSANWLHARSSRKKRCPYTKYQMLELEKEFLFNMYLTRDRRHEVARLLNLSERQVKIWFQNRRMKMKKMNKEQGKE"}, "PAX4 [2]": {"biological_target": "T1, PAX4 (Homo sapiens, UniProt O43316 9-242, R200K)", "T1 sequence": "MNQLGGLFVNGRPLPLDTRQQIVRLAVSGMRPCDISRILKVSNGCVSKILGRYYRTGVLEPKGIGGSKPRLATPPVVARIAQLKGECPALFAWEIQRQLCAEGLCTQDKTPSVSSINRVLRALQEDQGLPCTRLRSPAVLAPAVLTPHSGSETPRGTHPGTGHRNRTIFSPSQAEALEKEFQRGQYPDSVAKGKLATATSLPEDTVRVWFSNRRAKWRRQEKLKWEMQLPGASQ"}, "PAX4 [3]": {"biological_target": "T2, PAX4 (Homo sapiens, UniProt O43316 9-242)", "T2 sequence": "T1 sequence with K192R"}, "HOXB9 [4]": {"biological_target": "HOXB9 (Homo sapiens, UniProt P17482 171-250)", "sequence (P17482 171-250)": "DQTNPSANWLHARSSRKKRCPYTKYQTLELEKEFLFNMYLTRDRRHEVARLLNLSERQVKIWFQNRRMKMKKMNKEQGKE"}, "MSX2 [5]": {"biological_target": "MSX2 (Homo sapiens, UniProt P35548 130-214, R199I)", "sequence (P35548 130-214 R199I)": "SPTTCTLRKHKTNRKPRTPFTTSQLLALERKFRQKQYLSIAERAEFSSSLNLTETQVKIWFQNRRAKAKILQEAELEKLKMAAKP"}, "PAX4 [6]": {"biological_target": "T3, PAX4 (Homo sapiens, UniProt O43316 9-242, R200Q)", "T3 sequence": "T1 sequence with K192Q"}, "PAX4 [7]": {"biological_target": "T4, PAX4 (Homo sapiens, UniProt O43316 9-242, F177V)", "T4 sequence": "T1 sequence with F169V, K192R"}, "MSX2 [8]": {"biological_target": "MSX2 (Homo sapiens, UniProt P35548 130-214)", "sequence (P35548 130-214)": "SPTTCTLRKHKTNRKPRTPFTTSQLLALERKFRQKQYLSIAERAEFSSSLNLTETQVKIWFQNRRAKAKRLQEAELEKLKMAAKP"}, "PAX4 [9]": {"biological_target": "T5, PAX4 (Homo sapiens, UniProt O43316 9-242, F177Y)", "T5 sequence": "T1 sequence with F169Y, K192R"}, "HOXB9 [10]": {"biological_target": "HOXB9 (Homo sapiens, UniProt P17482 171-250, R186Q)", "sequence (P17482 171-250 R186Q)": "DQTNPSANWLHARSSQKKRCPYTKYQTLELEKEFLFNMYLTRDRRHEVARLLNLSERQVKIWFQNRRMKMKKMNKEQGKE"}, "MSX2 [11]": {"biological_target": "MSX2 (Homo sapiens, UniProt P35548 130-214, F161Y)", "sequence (P35548 130-214 F161Y)": "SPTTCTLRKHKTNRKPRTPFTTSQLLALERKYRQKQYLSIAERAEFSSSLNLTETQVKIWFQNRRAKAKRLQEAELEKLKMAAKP"}, "PAX4 [12]": {"biological_target": "T6, PAX4 (Homo sapiens, UniProt O43316 9-242, R227W)", "T6 sequence": "T1 sequence with K192R, R219W"}, "HOXC9 [13]": {"biological_target": "HOXC9 (Homo sapiens, UniProt P31274 178-260, K195R)", "sequence (P31274 178-260 K195R)": "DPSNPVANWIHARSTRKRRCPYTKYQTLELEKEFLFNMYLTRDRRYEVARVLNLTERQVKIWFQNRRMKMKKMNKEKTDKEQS"}, "HOXC9 [14]": {"biological_target": "HOXC9 (Homo sapiens, UniProt P31274 178-260)", "sequence (P31274 178-260)": "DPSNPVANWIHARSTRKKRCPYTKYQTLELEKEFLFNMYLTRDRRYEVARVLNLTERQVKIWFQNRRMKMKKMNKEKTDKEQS"}, "HOXC9 [15]": {"biological_target": "HOXC9 (Homo sapiens, UniProt P31274 178-260, R193K)", "sequence (P31274 178-260 R193K)": "as the sequence (P31274 178-260) above, with R16K counted along it"}, "HOXC9 [16]": {"biological_target": "HOXC9 (Homo sapiens, UniProt P31274 178-260, R222W)", "sequence (P31274 178-260 R222W)": "as the sequence (P31274 178-260) above, with R45W counted along it"}, "ALX4 [17]": {"biological_target": "ALX4 (Homo sapiens, UniProt Q9H161 200-286)", "sequence (Q9H161 200-286)": "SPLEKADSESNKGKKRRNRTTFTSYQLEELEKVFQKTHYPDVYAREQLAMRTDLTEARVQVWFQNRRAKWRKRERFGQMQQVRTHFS"}, "ALX4 [18]": {"biological_target": "ALX4 (Homo sapiens, UniProt Q9H161 200-286, Q225E)", "sequence (Q9H161 200-286 Q225E)": "as the sequence (Q9H161 200-286) above, with Q26E counted along it"}, "PROP1 [19]": {"biological_target": "PROP1 (Homo sapiens, UniProt O75360 56-141)", "sequence (O75360 56-141)": "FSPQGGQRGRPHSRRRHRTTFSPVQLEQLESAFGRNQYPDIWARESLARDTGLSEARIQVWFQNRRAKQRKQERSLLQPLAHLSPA"}, "PROP1 [20]": {"biological_target": "PROP1 (Homo sapiens, UniProt O75360 56-141, R99H)", "sequence (O75360 56-141 R99H)": "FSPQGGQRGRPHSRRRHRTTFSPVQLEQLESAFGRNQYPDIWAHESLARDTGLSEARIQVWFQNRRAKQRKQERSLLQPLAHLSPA"}, "PROP1 [21]": {"biological_target": "PROP1 (Homo sapiens, UniProt O75360 56-141, F88S)", "sequence (O75360 56-141 F88S)": "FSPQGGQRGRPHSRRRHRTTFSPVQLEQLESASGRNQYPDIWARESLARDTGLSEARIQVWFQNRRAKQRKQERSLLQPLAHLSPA"}}, "note": "Numbering of substitutions follows the chain as printed."}
{"sequence": "AGCCGCAG", "values": [{"measurement": "binding signal", "setting": "HOXB9 [1]", "value": "8.34 upbm affinity estimate (log intensity, higher = more binding, comparable within an allelic series)"}, {"measurement": "binding signal", "setting": "PAX4 [2]", "value": "9.2 upbm affinity estimate (log intensity, higher = more binding, comparable within an allelic series)"}, {"measurement": "binding signal", "setting": "PAX4 [3]", "value": "9.21 upbm affinity estimate (log intensity, higher = more binding, comparable within an allelic series)"}, {"measurement": "binding signal", "setting": "HOXB9 [4]", "value": "8.11 upbm affinity estimate (log intensity, higher = more binding, comparable within an allelic series)"}, {"measurement": "binding signal", "setting": "MSX2 [5]", "value": "9.46 upbm affinity estimate (log intensity, higher = more binding, comparable within an allelic series)"}, {"measurement": "binding signal", "setting": "PAX4 [6]", "value": "9.21 upbm affinity estimate (log intensity, higher = more binding, comparable within an allelic series)"}, {"measurement": "binding signal", "setting": "PAX4 [7]", "value": "9.11 upbm affinity estimate (log intensity, higher = more binding, comparable within an allelic series)"}, {"measurement": "binding signal", "setting": "MSX2 [8]", "value": "9.43 upbm affinity estimate (log intensity, higher = more binding, comparable within an allelic series)"}, {"measurement": "binding signal", "setting": "PAX4 [9]", "value": "9.12 upbm affinity estimate (log intensity, higher = more binding, comparable within an allelic series)"}, {"measurement": "binding signal", "setting": "HOXB9 [10]", "value": "8.24 upbm affinity estimate (log intensity, higher = more binding, comparable within an allelic series)"}, {"measurement": "binding signal", "setting": "MSX2 [11]", "value": "9.5 upbm affinity estimate (log intensity, higher = more binding, comparable within an allelic series)"}, {"measurement": "binding signal", "setting": "PAX4 [12]", "value": "9.18 upbm affinity estimate (log intensity, higher = more binding, comparable within an allelic series)"}]}
{"sequence": "CCGCTCCG", "values": [{"measurement": "binding signal", "setting": "HOXB9 [1]", "value": "8.44 upbm affinity estimate (log intensity, higher = more binding, comparable within an allelic series)"}, {"measurement": "binding signal", "setting": "HOXC9 [13]", "value": "9.63 upbm affinity estimate (log intensity, higher = more binding, comparable within an allelic series)"}, {"measurement": "binding signal", "setting": "HOXB9 [4]", "value": "8.59 upbm affinity estimate (log intensity, higher = more binding, comparable within an allelic series)"}, {"measurement": "binding signal", "setting": "HOXC9 [14]", "value": "9.73 upbm affinity estimate (log intensity, higher = more binding, comparable within an allelic series)"}, {"measurement": "binding signal", "setting": "HOXC9 [15]", "value": "9.74 upbm affinity estimate (log intensity, higher = more binding, comparable within an allelic series)"}, {"measurement": "binding signal", "setting": "HOXB9 [10]", "value": "8.66 upbm affinity estimate (log intensity, higher = more binding, comparable within an allelic series)"}, {"measurement": "binding signal", "setting": "HOXC9 [16]", "value": "9.7 upbm affinity estimate (log intensity, higher = more binding, comparable within an allelic series)"}]}
{"sequence": "TCCCGGGA", "values": [{"measurement": "binding signal", "setting": "HOXB9 [1]", "value": "8.9 upbm affinity estimate (log intensity, higher = more binding, comparable within an allelic series)"}, {"measurement": "binding signal", "setting": "ALX4 [17]", "value": "8.7 upbm affinity estimate (log intensity, higher = more binding, comparable within an allelic series)"}, {"measurement": "binding signal", "setting": "ALX4 [18]", "value": "8.23 upbm affinity estimate (log intensity, higher = more binding, comparable within an allelic series)"}, {"measurement": "binding signal", "setting": "HOXB9 [4]", "value": "8.93 upbm affinity estimate (log intensity, higher = more binding, comparable within an allelic series)"}, {"measurement": "binding signal", "setting": "HOXB9 [10]", "value": "8.89 upbm affinity estimate (log intensity, higher = more binding, comparable within an allelic series)"}]}
{"sequence": "GCCTTCCC", "values": [{"measurement": "binding signal", "setting": "HOXB9 [1]", "value": "8.39 upbm affinity estimate (log intensity, higher = more binding, comparable within an allelic series)"}, {"measurement": "binding signal", "setting": "HOXC9 [13]", "value": "9.49 upbm affinity estimate (log intensity, higher = more binding, comparable within an allelic series)"}, {"measurement": "binding signal", "setting": "HOXB9 [4]", "value": "8.31 upbm affinity estimate (log intensity, higher = more binding, comparable within an allelic series)"}, {"measurement": "binding signal", "setting": "HOXC9 [14]", "value": "9.55 upbm affinity estimate (log intensity, higher = more binding, comparable within an allelic series)"}, {"measurement": "binding signal", "setting": "HOXC9 [15]", "value": "9.63 upbm affinity estimate (log intensity, higher = more binding, comparable within an allelic series)"}, {"measurement": "binding signal", "setting": "PROP1 [19]", "value": "6.64 upbm affinity estimate (log intensity, higher = more binding, comparable within an allelic series)"}, {"measurement": "binding signal", "setting": "PROP1 [20]", "value": "6.59 upbm affinity estimate (log intensity, higher = more binding, comparable within an allelic series)"}, {"measurement": "binding signal", "setting": "HOXB9 [10]", "value": "8.38 upbm affinity estimate (log intensity, higher = more binding, comparable within an allelic series)"}, {"measurement": "binding signal", "setting": "HOXC9 [16]", "value": "9.61 upbm affinity estimate (log intensity, higher = more binding, comparable within an allelic series)"}, {"measurement": "binding signal", "setting": "PROP1 [21]", "value": "6.59 upbm affinity estimate (log intensity, higher = more binding, comparable within an allelic series)"}]}
